An excerpt weighted towards active compounds, which were near 7.9% of everything screened.
MARV entry inh: Marburg virus entry inhibition; Marburg virus pseudotyped entry inhibition, cell reporter; Potency, µM (doses to about 37.8 µM), usual class: inhibitors; actives 1.8% (n = 300,000); AID 540276; calls by dose curve; tested in HEK293 cells
Lassa entry inh: Lassa virus entry inhibition | AID 540256 | Potency, µM (titrated, usually from 37.9 µM), most hits filed as inhibitors | actives 1.2% (n = 300,000) | Lassa virus pseudotype entry inhibition, cell reporter; calls by dose curve; tested in HEK293 cells; also: nearly all actives have a fitted effect of over 50% in size
HCMV inh: human cytomegalovirus inhibition; activity change, negative = inhibition, % at 57.5 µM; actives 4.5% (n = 410,000); HFF cells, HCMV-luciferase reporter, 72 h; stronger effect = lower value; in the data active = activity change below about -60%; inconclusive = no clear call, values can overlap the other calls; inactive = above about -39%
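HFF cells seeded 16 h at 37C, treated with compounds, infected with luciferase-reporter HCMV at MOI 1 PFU/cell; luciferase read at 72 h post infection, normalized to buffer-only and Salinomycin controls.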
HCV inh: HCV inhibition; Huh7.5.1 HCVcc-Cre infection, luciferase reporter, 44 h; actives 3.4% (n = 340,000); Potency, µM (doses to about 41.8 µM), hits mostly inhibitors; active = well fitted inhibition curve with a large enough effect; inconclusive = small, poorly fitted or top-dose-only effect, or another doubt; inactive = no such curve, though single readings can be large or run the other way
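Infectious HCVcc-Cre (~0.5 moi) was added to cells just after compound, with cells seeded 4 h earlier at 1,000 per well. Luciferase activity after 44 h culture reported infection; substrate was incubated 15 min at room temperature before reading.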
FMDV antiviral: antivirals against foot and mouth disease virus. AID 1159524. Potency, µM (highest dose often 57.9 µM), actives largely listed as inhibitors. FMDV antiviral cell-based qHTS. actives 1.2% (n = 410,000); calls by dose curve; tested in HEK293T cells; also: read-out not given here; nearly all actives have a fitted effect of over 45% in size
A number is an active result; . = inactive; ? = inconclusive; / = not tested or not shown; + = active, no number.

SMILES	MARV entry inh	Lassa entry inh	HCMV inh	HCV inh	FMDV antiviral
CC(C)Oc1ccc(S(=O)(=O)N2CCOCC2)cc1NC(=O)CCCSc1ccccc1	?	.	.	11.2µM	.
CC(C)CN=C(NS(=O)(=O)c1ccccc1)C(Cl)(Cl)Cl	?	?	-99.5	5.01µM	?
COc1ccc(-c2cnc(C(O)c3ccc(OC)c(F)c3)[nH]2)cc1 (stereo not given)	/	/	?	/	.
CN1CCN(S(=O)(=O)c2cccc(C(=O)Nc3sc4c(c3-c3nc5ccccc5[nH]3)CCCC4)c2)CC1	16µM	.	.	3.5µM	.
C#CCNC(=O)[C@H]1C=C(OC)C(=O)C[C@H]2c3ccccc3C[C@]12C	.	/	/	/	/
Cc1ccc(-n2c(C)c([N+](=O)[O-])c3ccc(O)c(CN(C)C)c32)cc1	?	.	-93.0	?	?
Cc1ccccc1CN1Cc2cnnn2-c2ccccc2C1C#N (stereo not given)	/	/	-99	?	13µM
Cc1c(O)ccc(/C(Cc2ccc3ccccc3n2)=N\O)c1O	.	?	.	11.2µM	.
CCOC(=O)C1(CCOc2ccccc2)CCN(Cc2ccc(-n3cccn3)cc2)CC1	/	/	-61	2.5µM	?
COc1ccc2c3c(n(C)c2c1)[C@@H](CO)N(C(=O)c1ccncc1)CC31CCN(C(C)=O)CC1	/	/	.	/	/
Cn1nc(-c2ccc(C(=O)Nc3cccc(C(F)(F)F)c3)cc2)c2ccccc2c1=O	?	.	.	/	22.4µM
CCOC(=O)c1cnc2ccccc2c1Nc1ccc(C(=O)O)cc1	?	.	.	.	.
CC(Sc1nc(N)cc(=O)[nH]1)C(=O)Nc1sc2c(c1C#N)CCCC2 (stereo not given)	?	?	-66	?	?
CCCCNC(=S)Nc1ccc2nc(N3CCN(CC)CC3)cc(C)c2c1	?	.	.	13µM	.
Cc1c(C(=O)OCc2ccccc2)[nH]c2c1C(=O)CC(c1ccco1)C2 (stereo not given)	/	/	/	?	.
CC(=O)Nc1ccc(S(=O)(=O)N2CCN(c3nc(NC4CCCC4)c4ccccc4n3)CC2)cc1	?	?	.	7.9µM	?
OC(COc1ccccc1)CN1CCN(C(c2ccccc2)c2ccccc2)CC1 (stereo not given)	/	/	.	7.9µM	.
OCC1CCCN(c2nc3cc4c(cc3cc2CNCc2cccc(C(F)(F)F)c2)OCO4)C1 (stereo not given)	/	/	/	/	.
COc1ccc(-n2cc(-c3ccccc3)[n+]3c2CCCCC3)cc1	?	?	-89.7	?	?
c1ccc([C@@H]2CO2)cc1	/	/	/	.	.
CC1CCc2nc3ccccc3c(C(=O)OCC(=O)NC3CCS(=O)(=O)C3)c2C1 (stereo not given)	.	.	.	10µM	.
CC(C)NC(=O)c1ccccc1NC(=O)C1COc2ccccc2O1 (stereo not given)	.	.	.	?	?
CC(=O)Nc1cccc(Oc2cc(C#N)c(C#N)cc2N2CCCCCC2)c1	?	.	-86.9	?	?
COc1cc(NC(=O)c2cccs2)c(OC)cc1NC(=O)CCC(=O)Nc1ccc(C)cc1	?	?	.	.	.
CC(=O)CSc1ccc(-c2nc3cc(C)c(C)cc3[nH]2)cn1	?	?	-99.6	?	8.91µM
SMILES	MARV entry inh	Lassa entry inh	HCMV inh	HCV inh	FMDV antiviral
Cc1ccc2c(=O)c(C(=O)c3ccc(F)cc3)cn(CC(=O)NCCc3ccccc3)c2n1	/	.	.	/	.
CCC(C)(C)c1ccc(OCCCC[n+]2ccc(C)cc2)c(C(C)(C)CC)c1	21µM	?	-97	?	?
Cc1cc(C)nc(SCc2ccc(C(=O)NNC(=O)Nc3cccc(Cl)c3)cc2)n1	?	11.2µM	.	25.1µM	.
CC(=NNc1ccc2ccccc2n1)c1ccccn1	/	/	-101	/	/
COC(=O)C1(C)NC(c2ccc(OC)cc2)C2C(=O)N(c3ccccc3)C(=O)C21 (stereo not given)	/	/	.	.	.
Cc1cc[n+](CC(=O)c2ccc(NC(=O)c3ccccc3)cc2)cc1	/	/	.	.	.
CCOC(=O)c1cnc(SCC(=O)NCc2cccs2)nc1N	.	.	.	.	/
Cc1cccc(CNC(=O)c2c3n(c(C)cc2=O)-c2ccccc2SC(c2ccsc2)C3)n1 (stereo not given)	/	/	/	/	.
Cc1ccc(-c2nc(C3CCN(S(=O)(=O)c4ccc(C(C)(C)C)cc4)CC3)no2)cc1	.	/	-98	.	.
COc1ccc(NC(=O)c2ccc3c(c2)c(C)c(C)n3Cc2ccc(F)cc2)c(OC)c1	/	.	+	/	.
O=C(O)c1sc2cc(C(F)(F)F)cnc2c1-c1ccccc1	.	.	.	.	.
CCC1CCCCN1c1nc2c(C=O)c(C)nn2c2ccccc12 (stereo not given)	?	?	-64	10µM	.
Cc1cccc(C)c1N1C(=O)[C@@H]2[C@H](ON(c3ccccc3)[C@H]2c2ccncc2)C1=O	.	/	/	/	/
Cc1ccc(OCC(=O)N2CCN(c3nnc(-c4ccc(C)cc4)c4ccccc34)CC2)cc1	4.11µM	?	-98.7	8.91µM	?
COc1cc2ccccc2cc1C(=O)N1CCc2ccccc21	?	.	.	8.9µM	.
O=C(c1ccco1)N1CCC2(CC1)CN(C(c1ccccc1)c1ccccc1)C2	/	/	/	/	.
O=c1cc(N2CCOCC2)c2ccccc2o1	.	.	.	.	/
CCN(CC)CCNC(=O)C(Cl)=C1C(Cl)=C(Cl)C(Cl)=C1Cl	?	?	-76	?	22µM
COc1ccc(N=C2C(=O)Nc3ccccc32)cc1	.	?	.	.	.
CCCCn1c(=N)n(CC(O)COc2ccc(C)cc2)c2ccccc21 (stereo not given)	?	?	.	11µM	?
CC(=O)CSc1ccc(-c2nc3ccccc3[nH]2)cn1	6.31µM	?	.	?	.
Cc1ccc(NC(=O)c2nc[nH]c2C(=O)N2CCc3ccccc3C2)cc1	/	/	-75	.	.
CCOC(=O)c1ccc(NC(=O)CCCN2C(=O)NC3(CCCC3)C2=O)cc1	/	/	.	?	.
C#CCN(Cc1ccco1)C(=O)c1cc(COc2cccc3cccnc23)on1	/	/	.	/	.
c1ccc(CCCCc2ccncc2)cc1	?	.	-63	.	.
SMILES	MARV entry inh	Lassa entry inh	HCMV inh	HCV inh	FMDV antiviral
O=C(COC(=O)c1ccc2c(c1)OCCO2)NCc1ccc(Cl)cc1	/	/	.	/	.
Cc1ccc(/C=C/C(=O)NC(C)c2ccccc2)cc1 (stereo not given)	.	11µM	.	.	.
Cc1cc(Cn2nnc3ccccc32)c(O)c(C(C)(C)C)c1	/	/	.	10µM	.
CCOC(=O)CNC(=O)CSc1ccc(-c2nc3ccccc3[nH]2)cn1	.	.	.	.	.
COc1ccc(S(=O)(=O)NCC(c2ccco2)N2CCc3ccccc3C2)cc1 (stereo not given)	.	.	-95	.	.
CS(=O)(=O)N(CCc1ccccc1)CC(=O)N1CCCCCC1	/	/	.	/	.
COCCN(C(=O)CCC(=O)Nc1nccs1)C(C(=O)NC(C)(C)C)c1ccc(C)cc1 (stereo not given)	.	.	-73.5	.	.
